# Assay outcomes: PubChem, Small Molecule Screening Facility, UW Madison
# This excerpt belongs to a sample that is enriched for hits.
# RMI-FANCM inh: inhibitors of human RMI core complex binding to FANCM MM2. Fluorescence polarization, RMI core complex with F-MM2 peptide; active compounds read low. 0.58% of 70,000 active. FP signal (polarization) at 33 µM. AID 1159607; in the data active means FP signal below about 40
# Active calls of the source: *; ! = not active in a repeat.
SMILES,RMI-FANCM inh
CC[C@@]1(O)C[C@H](O[C@H]2C[C@H](N(C)C)[C@H](O)[C@H](C)O2)c2c(cc3c(c2O)C(=O)c2c(O)ccc(O)c2C3=O)[C@H]1C(=O)OC,55
CCN1C[C@]2(C)CC[C@H](O)[C@]34C1[C@H](C[C@H]23)[C@@]1(O)C[C@H](OC)[C@H]2C[C@@H]4[C@@H]1C2O (stereo partly drawn),57
C=C(C)[C@H]1CN[C@H](C(=O)O)[C@H]1CC(=O)O,56
O=C(Cc1cc(=O)[nH]c(=O)[nH]1)N1CCN(CCO)CC1,54
CC1(C)CC(=O)C(Br)C(=O)C1,61
C[C@H](Cc1ccc2c(c1)OC(C(=O)O)(C(=O)O)O2)NC[C@H](O)c1cccc(Cl)c1,47
COc1ccc2c(c1)[nH]c1c(C)nccc12,67
NCCc1cc(O)c(O)cc1O,59
CCN(C(C)=O)c1cccc(-c2ccnc3c(C#N)cnn23)c1,57
Cn1cc(C(=O)Cc2ccccc2)c2ccccc21,61
CC[C@@H](CO)NC(=O)[C@@H]1C=C2c3cccc4[nH]cc(c34)C[C@H]2N(C)C1,4*!
O=S(=O)(c1ccc(F)cc1)N1CCCC1c1cccnc1 (stereo not drawn),63
Cn1cnc(-n2oo2)c1C(=O)O,53
Oc1ccc2c3c1OC1C(O)CC[C@@]4(O)[C@@H](C2)N(CC2CCC2)CC[C@]314 (stereo partly drawn),59
Cn1c(O)c(C=Nc2cccc(C(F)(F)F)c2)c(=O)n(C)c1=O,55
Cc1ccccc1Cn1cccc(C(=O)Nc2cccc(Cl)c2Cl)c1=O,10*
[Cl][Pt][Cl],60
CC(=O)O[C@H]1CC[C@@]2(C)C(=CC[C@@H]3[C@@H]2CC[C@]2(C)C(=O)CC[C@@H]32)C1,9*
COc1ccc(N2CCN(CCN)CC2)cc1,64
O=C(/C=C/c1cccs1)C(=O)Nc1ccc(Br)cc1C(=O)c1ccccc1Cl,30*
CC(=O)N1N=C(c2cccnc2)OC1(C)C,55
CC(N)Cc1ccc(O)cc1 (stereo not drawn),63
Cc1c(O)c(O)cc2c1CC1OC13[C@@]2(C)CC[C@@]1(C)C2C[C@](C)(C(=O)O)CC[C@]2(C)CC[C@]31C (stereo partly drawn),52
CN1CCN(C(=O)OC2c3nccnc3C(=O)N2c2ccc(Cl)cn2)CC1 (stereo not drawn),51
COc1cc2c(cc1OC)[C@@H]1C(=O)c3ccc(OC)c(CC=C(C)C)c3O[C@@H]1CO2,29*
CC[C@@]1(O)C[C@H](O)c2c(cc3c(c2O)C(=O)c2c(O)ccc(O)c2C3=O)[C@H]1C(=O)OC,26*
Cn1ccnc1N1CCNCC1,65
C/C=C1/C[N+]2(C)CCC34C(=C(C=O)[C@H]1C[C@@H]32)Nc1ccccc14 (stereo partly drawn),57
NCC(=O)c1ccccc1,55
CCN(CC)C(=O)N[C@@H]1C=C2c3cccc4[nH]cc(c34)C[C@H]2N(C)C1,47
